The results in this text go back to PubChem BioAssay.

The structures appear in SMILES notation. Calls of active or inactive are those of the source.

Assay [1] in a line: anti-His antibody binders, primary screen, artefact control for SMM control protein annotation, biochemical, small-molecule microarray, 635 nm fluorescence (AID 1128).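 Also: score merges feature fluorescence with signal-to-noise for each printed compound spot.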 The settings on record: anti-His Alexa647 antibody binding, higher = more signal.
The test system of assay [2] is Human papillomavirus type 1a E7 protein (residues 1-88). Briefly: HPV1a E7 small-molecule binders, primary screen, biochemical, small-molecule microarray, residues 1-88, 635 nm (AID 1129). Conditions: small-molecule microarray binding, fluorescence 635 nm; higher = more signal.
In assay [3] the target is Focal adhesion kinase 1 (Homo sapiens) (UniProt Q05397). Briefly: small-molecule microarray binders of FAK, primary screen, biochemical, 635/667 nm fluorescence, BSA, DTT (AID 1130).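 Also: composite of spot emission at 667 nm and signal to noise over triplicate slides.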 Conditions: PTK2 binding, 635 nm fluorescence, higher = more signal.
Sequence of Focal adhesion kinase 1 (Homo sapiens) (Q05397 whole entry, looked up): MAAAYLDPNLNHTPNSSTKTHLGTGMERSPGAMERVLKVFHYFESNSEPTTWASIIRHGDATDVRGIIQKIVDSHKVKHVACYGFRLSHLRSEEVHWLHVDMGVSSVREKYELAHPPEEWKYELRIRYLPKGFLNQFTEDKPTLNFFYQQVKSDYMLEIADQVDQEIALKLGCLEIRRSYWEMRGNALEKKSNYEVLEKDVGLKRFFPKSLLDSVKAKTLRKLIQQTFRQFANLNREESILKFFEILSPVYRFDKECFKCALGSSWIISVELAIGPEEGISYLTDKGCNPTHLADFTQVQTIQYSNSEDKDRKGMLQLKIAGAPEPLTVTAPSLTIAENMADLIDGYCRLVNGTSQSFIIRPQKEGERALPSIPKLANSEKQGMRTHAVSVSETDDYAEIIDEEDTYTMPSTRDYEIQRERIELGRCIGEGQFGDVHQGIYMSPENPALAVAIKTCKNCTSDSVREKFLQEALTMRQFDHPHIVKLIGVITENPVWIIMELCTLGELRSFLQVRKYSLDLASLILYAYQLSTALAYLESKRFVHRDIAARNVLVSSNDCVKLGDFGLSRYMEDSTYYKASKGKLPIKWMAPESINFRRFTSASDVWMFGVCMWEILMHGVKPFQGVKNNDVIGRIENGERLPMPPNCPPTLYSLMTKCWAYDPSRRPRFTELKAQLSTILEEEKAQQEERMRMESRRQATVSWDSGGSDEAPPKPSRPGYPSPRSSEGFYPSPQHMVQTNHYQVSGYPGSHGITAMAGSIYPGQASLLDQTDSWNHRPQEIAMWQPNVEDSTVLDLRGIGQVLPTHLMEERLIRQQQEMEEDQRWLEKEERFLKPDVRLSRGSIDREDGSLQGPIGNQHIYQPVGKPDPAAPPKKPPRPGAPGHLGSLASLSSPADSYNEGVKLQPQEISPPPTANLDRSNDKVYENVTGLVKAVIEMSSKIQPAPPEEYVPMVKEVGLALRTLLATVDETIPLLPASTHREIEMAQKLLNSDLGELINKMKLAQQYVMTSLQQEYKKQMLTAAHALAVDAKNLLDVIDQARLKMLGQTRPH
Assay [4] has as its system Fibrinogen (Alexa647-labelled). Description: fibrinogen binders on compound microarrays, profiling panel, artefact control for SMM control-protein annotation, biochemical, small-molecule microarray, 635/667 nm fluorescence (AID 1131).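 Also: z-score merges 667 nm fluorescence with per-spot signal-to-noise over triplicate slides.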 Conditions: fibrinogen-A647 binding fluorescence, higher = more signal.
In assay [5] the target is Follistatin (Homo sapiens) (UniProt P19883). Briefly: follistatin binders on small-molecule microarrays, primary screen, biochemical, small-molecule microarray, 635/667 nm fluorescence (AID 1132). Conditions: FST binding, 635 nm fluorescence, higher = more signal.
Sequence of Follistatin (Homo sapiens) (P19883 whole entry, looked up): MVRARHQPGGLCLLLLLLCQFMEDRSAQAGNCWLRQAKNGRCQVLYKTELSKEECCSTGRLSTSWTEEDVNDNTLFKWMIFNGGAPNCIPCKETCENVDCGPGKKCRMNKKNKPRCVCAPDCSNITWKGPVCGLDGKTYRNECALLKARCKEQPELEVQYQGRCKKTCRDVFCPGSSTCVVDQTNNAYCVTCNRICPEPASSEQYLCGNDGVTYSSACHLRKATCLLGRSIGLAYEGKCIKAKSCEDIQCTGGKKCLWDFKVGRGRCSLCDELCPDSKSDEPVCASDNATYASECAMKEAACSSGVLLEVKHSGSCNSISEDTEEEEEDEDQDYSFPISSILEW
Assay [6] addresses Fibroblast growth factor 2 (Homo sapiens) (UniProt P09038). Briefly: FGF2 binders on small-molecule microarrays, primary screen, biochemical, small-molecule microarray, 635/667 nm fluorescence (AID 1133). Conditions: small-molecule microarray binding, FGF2, fluorescence 635/667; higher = more signal.
The nature of assay [7]: mitochondrial membrane potential change in A549 cells, profiling panel, cell-based, JC-1 fluorescence, basal, 24 h, 100 nL (AID 1138).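 Also: A549 lung adenocarcinoma cells under basal conditions with no added stimulus; test concentration not given here.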 The settings on record: higher = more signal.
For the next assay, the system named is Lefty1. Description: Lefty1 binders on small-molecule microarrays, primary screen, biochemical, small-molecule microarray, 635/667 nm fluorescence (AID 1139). Conditions: small-molecule microarray binding, fluorescence 635/667; higher = more signal.
For assay [8], the system named is wheat germ agglutinin (Triticum aestivum), Alexa647-labelled. Description: wheat germ agglutinin binders on compound microarrays, profiling panel, artefact control for SMM control-protein annotation, biochemical, small-molecule microarray, 635/667 nm fluorescence (AID 1140).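 Also: score merges 667 nm feature emission with signal to noise over triplicate slides.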 Conditions: WGA-A647 binding, 635 nm fluorescence, higher = more signal.
In assay [9] the target is Luciferin 4-monooxygenase (Photinus pyralis) (UniProt P08659). Briefly: firefly luciferase enzyme inhibitors, primary screen, biochemical, luminescence, purified enzyme, 2006 set (AID 1141).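 Also: cell-free assay with purified firefly luciferase at 100 ng per well in PBS; test concentration not given here.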 Conditions: SteadyGlo luminescence, 30 min, higher = more signal, called active from +8 up or from −8 down.
Sequence of Luciferin 4-monooxygenase (Photinus pyralis) (P08659 whole entry, looked up): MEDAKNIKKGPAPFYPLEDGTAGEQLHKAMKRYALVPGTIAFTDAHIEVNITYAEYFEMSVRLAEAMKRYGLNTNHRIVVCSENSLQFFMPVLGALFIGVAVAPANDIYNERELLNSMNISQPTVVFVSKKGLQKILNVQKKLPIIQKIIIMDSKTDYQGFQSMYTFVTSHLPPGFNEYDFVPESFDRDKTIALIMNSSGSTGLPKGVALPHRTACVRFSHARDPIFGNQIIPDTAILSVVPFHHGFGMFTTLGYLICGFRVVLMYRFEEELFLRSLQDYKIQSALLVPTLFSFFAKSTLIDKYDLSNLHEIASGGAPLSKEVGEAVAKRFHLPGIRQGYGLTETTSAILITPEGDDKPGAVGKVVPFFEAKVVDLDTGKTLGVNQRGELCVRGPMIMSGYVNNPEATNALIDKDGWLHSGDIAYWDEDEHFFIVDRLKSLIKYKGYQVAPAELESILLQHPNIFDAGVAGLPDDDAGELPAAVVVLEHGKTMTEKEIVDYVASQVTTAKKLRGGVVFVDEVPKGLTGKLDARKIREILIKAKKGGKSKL

Sequence of Fibroblast growth factor 2 (Homo sapiens) (P09038 whole entry, looked up): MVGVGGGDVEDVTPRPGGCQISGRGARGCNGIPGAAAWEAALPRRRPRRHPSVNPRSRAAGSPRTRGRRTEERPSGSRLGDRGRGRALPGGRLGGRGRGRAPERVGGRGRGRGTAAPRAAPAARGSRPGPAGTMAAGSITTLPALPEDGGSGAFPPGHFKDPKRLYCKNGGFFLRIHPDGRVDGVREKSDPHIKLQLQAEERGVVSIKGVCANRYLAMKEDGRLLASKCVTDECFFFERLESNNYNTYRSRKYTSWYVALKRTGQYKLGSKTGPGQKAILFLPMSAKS

Turning to `CCCC[C@@H]1C[C@H]1[C@@H](NC(=O)c1cccnc1)c1ccc(-c2ccccc2)cc1`, the composite z-score was -0.238 in [1]; -0.647 in assay [2]; -0.14 in assay [3]; -2.12 in [4]; -1.17 in assay [5]; -2.03 in [6]. Moreover, the composite z-score in the assay with Lefty1 was -0.815; in assay [8], -0.166. Moreover, the z-score is 0.475 in assay [7] and 0.0562 (inactive) in assay [9].

Consider `COC1(C)CN(Cc2ccccc2Br)[C@H](/C=C/c2ccccc2)[C@H](Cc2ccccc2)O1` (stereo not given in full), for which the composite z-score in [1] is 0.258; in assay [2] it was -0.561; in assay [3] it was 0.106; in assay [4] it was -0.291; in [5], -0.598; in assay [6], -0.375. Besides, the composite z-score is 0.0787 in the assay on Lefty1 and 0.0565 in assay [8]. Further, the z-score in assay [7] was 0.267; in assay [9], -0.238 (inactive).

`CC(C)C(O)C1C=CC2C(=O)N(C)C(=O)C2N1N(c1ccccc1)c1ccccc1` (stereo not given): the composite z-score in assay [1] is 0.545; in assay [2], -0.735; in [3], 0.523; in assay [4], 0.597; in assay [5] it was -0.0394; in [6] it was -0.926. Also, the composite z-score with Lefty1 was -0.852; in assay [8], 0.357. The z-score is 0.953 in [7] and 0.734 (inactive) in [9].

With `C=C(CCCC)/C(=C/C[C@@H](OC(=O)c1ccncc1)c1cccc(OCCO)c1)c1cnc2ccccc2c1`, the composite z-score came out at 0.65 in assay [1]; 0.539 in assay [2]; 0.0663 in [3]; 0.832 in assay [4]; 1.5 in assay [5]; 1.74 in assay [6]. The composite z-score came out at 1.6 in the assay on Lefty1 and 0.871 in [8]. The z-score in [7] is 1.14; in [9] it was -1.63 (inactive).

In the case of `Cc1ccc(S[C@]2(C(=O)NC(C)C)CC(=O)N(Cc3ccccc3C(F)(F)F)[C@@H]2c2ccc(CO)cc2I)cc1`, the composite z-score in assay [1] was 1.15; in assay [2] it was -0.0732; in [3], 0.955; in assay [4], -0.515; in [5], 0.0697; in assay [6], -0.848. For the same compound, the results for the composite z-score (in the assay with Lefty1; in assay [8]) were -1.03 and -0.229, respectively. For the same compound, the z-score in assay [7] is -0.279; in [9], 1.35 (inactive).

Regarding `Cc1ccc(F)cc1S(=O)(=O)N[C@@H]1CCN(Cc2ccc(OC(C)C)cc2)C1`, the composite z-score in [1] was 0.111; in assay [2], -1.37; in assay [3], -0.425; in [4] it was -0.907; in [5], -0.235; in assay [6], 0.47. In addition, the composite z-score was -0.177 in the assay with Lefty1 and -1.28 in [8]. Moreover, the z-score is 1.14 in assay [7] and 0.0358 (inactive) in [9].

For the compound `COC(=O)[C@]1(CCS(=O)(=O)c2ccccc2)N=C(c2ccc(OCCCO)cc2)O[C@@H]1c1ccccc1CN=[N+]=[N-]`, the composite z-score was found to be 1.15 in [1]; 1.23 in [2]; 1.34 in [3]; 0.954 in assay [4]; 1.35 in assay [5]; 0.807 in assay [6]. In addition, the composite z-score turned out to be 0.293 in the assay on Lefty1 and 0.528 in assay [8]. The figures for the z-score in assay [7] and in [9] were 0.332 and -0.587 (inactive), respectively.

Regarding `COCCOC(=O)N1C(=O)[C@@]2(c3cc(C#CC4=CCCCC4)ccc31)[C@H](c1ccccc1OCCO)N1[C@H](c3ccccc3)[C@H](c3ccccc3)OC(=O)[C@H]1[C@@H]2C(=O)N1CCc2cc(OC)c(OC)cc2C1`, the composite z-score was found to be 0.891 in [1]; 1.2 in assay [2]; 0.204 in assay [3]; 0.764 in assay [4]; 1.28 in [5]; 0.917 in [6]. Moreover, the values for the composite z-score (in the assay on Lefty1; in assay [8]) were 0.555 and 0.441, respectively. Further, the z-score in assay [7] is -0.682; in [9], -1.97 (inactive).

`CN(C)CCCNC(=O)[C@@H]1c2ccccc2C(=O)N(Cc2ccc(OC(F)(F)F)cc2)[C@H]1c1ccc(CO)cc1`: the composite z-score in assay [1] was 0.21; in [2], 0.701; in [3] it was 0.0807; in assay [4], 0.18; in assay [5], 1.18; in assay [6], -0.22. Moreover, the values for the composite z-score (with Lefty1; in assay [8]) were 0.9 and -0.374, respectively. The figures for the z-score in [7] and in assay [9] were 0.311 and 1.15 (inactive), respectively.

In the case of `C=CC[C@H](OC(=O)Nc1ccc(OC)cc1)c1ccc(O)c2ccccc12`, the composite z-score in assay [1] amounted to 1.15; in assay [2] it was 1.16; in [3], 0.531; in [4], 0.305; in assay [5] it was 1.3; in [6], 1.64. Also, the figures for the composite z-score (in the assay on Lefty1; in assay [8]) were 0.907 and 0.616, respectively. Moreover, the z-score in assay [7] was -1.43; in [9] it was -6.26 (inactive).

As for `C=C[C@@H](C)[C@H](OC(=O)Nc1ccc(SC)cc1)c1ccc(OCCO)cc1`, the composite z-score in assay [1] is -0.0489; in [2], -0.784; in assay [3], 0.31; in assay [4], -1.64; in [5] it was 0.229; in [6], -0.549. Moreover, the values for the composite z-score (with Lefty1; in [8]) were 0.0878 and 0.782, respectively. For the same compound, the z-score in assay [7] was -0.497; in assay [9], -4.77 (inactive).

In the case of `CC(C)C(=C=CC[C@H](O)c1ccc(OCCO)cc1)C[C@H](O)c1cc(Cl)cc(Cl)c1O`, the composite z-score in assay [1] is 2.46; in [2] it was 1.09; in [3], -0.0133; in assay [4], 0.134; in assay [5], 0.996; in [6] it was 1.09. For the same compound, the figures for the composite z-score (in the assay with Lefty1; in assay [8]) were 1.22 and 0.539, respectively. The z-score was 1.78 in assay [7] and -1.78 (inactive) in [9].

As to `CCCNC(=O)[C@@]1(c2ccc([N+](=O)[O-])cc2)CC(=O)N(C2CCCCC2)[C@@H]1c1ccc(CO)cc1I`, the composite z-score in assay [1] is 2.18; in assay [2] it was 0.949; in [3], 0.178; in assay [4], 0.34; in assay [5], 1.21; in assay [6] it was 1.52. Besides, the values for the composite z-score (in the assay with Lefty1; in assay [8]) were 1.01 and 1.1, respectively. Moreover, the z-score was 1.4 in assay [7] and -0.424 (inactive) in assay [9].

As for `COC(=O)[C@@]1(Cc2ccc(OC)cc2)[C@H]2c3cc(C(=O)N4CCCC4)n(CCc4cc5ccccc5[nH]4)c3C[C@H]2CN1C(=O)c1ccccc1`, the composite z-score in assay [1] came out at 2.2; in [2], 1.25; in assay [3], 0.832; in [4] it was 0.98; in [5], 1.18; in [6], 0.754. For the same compound, the composite z-score was -0.246 with Lefty1 and 1.05 in assay [8]. For the same compound, the results for the z-score in assay [7] and in assay [9] were 1.3 and 1.91 (inactive), respectively.
